Source: ChEMBL document CHEMBL4513216, “Probing the Open Global Health Chemical Diversity Library for Multistage-Active Starting Points for Next-Generation Antimalarials” (ACS Infect Dis, 2020)
Among all 69,000 compounds or so, about 8,600 (12%) showed an effect of 50% or more. What follows is part of a selection rich in strong results, with near analogues and random picks from the rest.

These compounds were tested on Plasmodium berghei (assay: Screen against P. berghei liver stage (PbLuc), transformed with Luciferase, at 10uM). Settings: tested at 10 uM.
Format: functional, HepG2
With `Cc1cnc(CCN(C)C(=O)c2cccc(C)c2O)s1` the INHIBITION was 58.8%.
Work on `CN(CC(N)=O)CC1(c2ccc(Br)cc2)CC1` yielded an INHIBITION of -28.4%.
`CNC(=O)CN1CC[C@H]2CN(C(=O)c3ccccc3C)C[C@H]2C1` was tested, and the INHIBITION was -28%.
`Cc1ccc(CNC(=O)CN(C)CC2CCN(CCO)CC2)s1` gave an INHIBITION of 53.8%.
`CN1CC2(CCN(C(=O)c3ccc(-n4cccn4)cc3Cl)C2)OC1=O` (centres undefined) showed an INHIBITION of 32.5%.
Work on `COc1ccc(C(=O)N2CCCC2c2noc(C(C)C)n2)nn1` (centres undefined) yielded an INHIBITION of 12.255%.
For `CCn1cc(NC(=O)C(C)n2ncc(Cl)c2C)c(C(=O)NCC(C)C)n1` (centres undefined), the INHIBITION was 11%.
`Cc1cccc(CN2Cc3[nH]nc(COCCO)c3C2)n1` gave an INHIBITION of 29%.
With `CS(=O)(=O)Cc1nc(CN2CCC(C(F)(F)F)CC2)cs1` the INHIBITION was 52.2%.
For `Cc1cc(C)nc(NCCC(=O)NCCn2ccc3ccccc32)n1`, the INHIBITION was 41.5%.
`Nc1cc(CCC2CN(Cc3ccc(C(=O)O)cc3)CCO2)ccn1` (centres undefined) gave an INHIBITION of 32.8%.
`Cc1ccccc1CN1C[C@@H](C(=O)N2CCCCO2)C[C@H]2OCC[C@H]21` showed an INHIBITION of 42.7%.
For `CN(CC(=O)N1CCCC1c1cnn(C)c1)Cc1ccccc1` (centres undefined), the INHIBITION was -25.8%.
In the case of `CCC1CCCCCN1C(=O)c1nnc2ccccc2c1N` (centres undefined), the INHIBITION is reported as 40.3%.
In the case of `CCCc1nnc(N[C@H](C)c2ccc(OC)cc2)o1`, the INHIBITION is reported as 52.8%.
In the case of `Cc1ccncc1C(=O)N1C[C@@H]2CN(c3ncccn3)C[C@]2(C(=O)O)C1`, the INHIBITION is reported as 7.65%.
For `CCC(CC(=O)Nc1ccc2c(c1)CC(=O)N2)c1ccccc1` (centres undefined), the INHIBITION was 49.1%.
With `Cc1nc(CC(=O)NCCNc2nccc(C(F)(F)F)n2)cs1` the INHIBITION was 22.6%.
For `Cn1c(=O)n(C)c2cc(NS(=O)(=O)Cc3ccccc3)ccc21`, the INHIBITION was 2.03%.
In the case of `COc1cc(-c2nccn2C(C)CCn2cccn2)cc2c1OCO2` (centres undefined), the INHIBITION is reported as 51.3%.
`CS(=O)(=O)N1CCC2(CC1)COC(COc1ccccn1)C2` (centres undefined) showed an INHIBITION of -27.9%.
In the case of `Cn1nccc1CCC(=O)N1CCCC(Cc2cccnc2)C1` (centres undefined), the INHIBITION is reported as 56%.
`Cc1cc(C[S+]([O-])Cc2ccccc2F)on1` (centres undefined) showed an INHIBITION of 10.1%.
`CNc1ccc(C(=O)N(C)Cc2ccc3ccccc3n2)cn1` was tested, and the INHIBITION was 69.7%.
For `Cc1cc(C)cc(NCCC(=O)NCc2cccnc2N(C)C)c1`, the INHIBITION was 23.7%.
`Cc1cccc(C(=O)N2C[C@@H]3C(CC(=O)N4CCCC4)[C@@H]3C2)n1` (some centres undefined) gave an INHIBITION of -2.35%.
For `COc1ccc2c(c1)CC(NCCCn1nc(C)nc1C)CC2` (centres undefined), the INHIBITION was 15.8%.
`CCC1CCCN(C(=O)Cc2csc(-c3ncccn3)n2)C1` (centres undefined) gave an INHIBITION of 14.7%.
With `COc1cc(N2CCC3(CC2)CN(S(C)(=O)=O)c2ccccc23)ncn1` the INHIBITION was 46.4%.
`Cn1cc(-c2cnc(N3CCOCC3)nc2)cc1C(=O)NC1CC1` was tested, and the INHIBITION was -1.55%.
For `CCC1(C)Cc2ccccc2-c2nc(NCCO)nc(O)c21` (centres undefined), the INHIBITION was 20.9%.
Work on `NC(=O)C1CCCN1Cc1nccn1CC(F)(F)F` (centres undefined) yielded an INHIBITION of 30.9%.
With `O=C(O)Cn1ccc(=O)c2cc(F)ccc21` the INHIBITION was 25.3%.
`CCNC(=O)[C@@H]1C[C@@H](NC(=O)c2cccn2C)CN1CCCSC` showed an INHIBITION of -7.7%.
Work on `Fc1cnc(NCC2Cn3nnc(-c4ccccc4)c3CO2)nc1` (centres undefined) yielded an INHIBITION of 50.9%.
Work on `CCC1(c2ccc(NS(=O)(=O)N(C)C)cc2)CCC(=O)NC1=O` (centres undefined) yielded an INHIBITION of 18.9%.
`CC(=O)N1CC(=O)N(c2cnn(C)c2)CC12CCN(Cc1cccs1)C2` (centres undefined) showed an INHIBITION of 6.27%.
`CO[C@H]1CCN(C(=O)c2cc(C)on2)C[C@@H]1Cc1ccccc1` gave an INHIBITION of 2.58%.
Compound `COc1nn(C)c2c1CCCN(C(=O)c1ccc(C)c(F)c1)C2` has an INHIBITION of -8.94%.
`COc1c(C2CCCN2C(=O)c2cscn2)c(C)nn1C` (centres undefined) gave an INHIBITION of 38.8%.
With `CC(=O)N1CCO[C@@H]2CN(Cc3cccc(Cl)c3)C[C@@H]2C1` the INHIBITION was 39.4%.
In the case of `COc1ccc2ncn(Cc3ncc[nH]3)c(=O)c2c1`, the INHIBITION is reported as -64.3%.
`O=C(O)CSc1nnc(-c2cn[nH]c2)n1-c1ccccc1C(F)(F)F` was tested, and the INHIBITION was 90.8%.
In the case of `CC(C)n1ccc(CN2CCOC(CNc3cccnn3)C2)n1` (centres undefined), the INHIBITION is reported as -31.5%.
In the case of `Cc1cnc2n(c1=O)C(CC(=O)NCc1ccc(F)cc1)CS2` (centres undefined), the INHIBITION is reported as 18.3%.
For `CCC[C@H]1CN(Cc2cscn2)C[C@@H]1NC(=O)C1(COC)CCC1`, the INHIBITION was 48.5%.
`CC(CN(C)C)Nc1nc(O)cc(Cc2ccccc2F)n1` (centres undefined) was tested, and the INHIBITION was 39.3%.
`COCC(=O)N1CCC2(CC1)CC(COC)N(c1ncccn1)C2` (centres undefined) gave an INHIBITION of -6.23%.
`Cc1cc(NC(=O)CNCc2csc(-c3cnccn3)n2)ccc1Cl` showed an INHIBITION of 52.2%.
`CCC1CN(CCNS(C)(=O)=O)c2ccccc2O1` (centres undefined) was tested, and the INHIBITION was -4.46%.
`Cc1c(C(=O)NC2CCCOC2)nnn1-c1ccccc1` (centres undefined) gave an INHIBITION of 17.1%.
With `CC(=O)N1CCC(c2cncc(Oc3ccccc3)n2)CC1` the INHIBITION was 41.5%.
In the case of `Cc1cc(-c2cnc(N3CCCC(C)C3)nc2-c2cccnc2C)on1` (centres undefined), the INHIBITION is reported as 64.3%.
Compound `COCCN1CCO[C@H]2CCN(C(=O)c3ccnnc3)CC[C@@H]21` has an INHIBITION of 55.6%.
Compound `O=C(NCCc1coc(-c2ccc(F)cc2)n1)NCC1CCOC1` (centres undefined) has an INHIBITION of 13.8%.
Compound `CCc1ccccc1OCCN(C)C(=O)CCN1CCCCO1` has an INHIBITION of 69.3%.
For `O=C(CCN1CCCC1)Nc1c2c(cc3c1CCC3)CCC2`, the INHIBITION was 6.29%.
`CC(C)Oc1ccccc1CNC(=O)N1CCC(n2cncn2)CC1` gave an INHIBITION of 51.3%.
`NC(=O)C1CN(Cc2c(O)ccc3oc4c(c23)CCCC4)CCO1` (centres undefined) showed an INHIBITION of -66.7%.
For `CCN(C)C(C(=O)Nc1ccc2c(c1)CCC(=O)N2)c1ccccc1` (centres undefined), the INHIBITION was 36.3%.
`COC(=O)Cn1c(=O)[nH]c2cn(-c3ccccc3)c(=O)n21` showed an INHIBITION of -4.56%.
`Cc1n[nH]c(C)c1Sc1ccccc1NC(=O)N1CCOCC(O)C1` (centres undefined) was tested, and the INHIBITION was 25.4%.
Work on `COc1ccccc1CN1CC[C@H]2[C@@H](C1)[C@H](c1ccsc1)CN2C(C)=O` yielded an INHIBITION of 24.8%.
Work on `c1cnc(N2CCOCC3(CN(Cc4nccs4)CCO3)C2)nc1` (centres undefined) yielded an INHIBITION of -34.7%.
With `CCCOc1ccc(CCC(=O)Nc2nonc2C)cc1` the INHIBITION was -11.3%.
With `COc1cc(C(=O)O)ccc1OCC(=O)NCCc1ccccc1` the INHIBITION was 37.4%.
Work on `CCn1cc(CN2CCCN(C(=O)C3(C#N)CCCCC3)CC2)cn1` yielded an INHIBITION of 45.2%.
Work on `CN1CC(=O)N(c2cccnc2)CC12CCN(C(=O)c1cccn1C)C2` (centres undefined) yielded an INHIBITION of -46.8%.
`Cc1ccc(C(=O)NC2CCN(C(=O)Nc3ccccn3)CC2)s1` gave an INHIBITION of -21.9%.
